# Records with an inconclusive call do not appear. Values without a mark were called inactive. Activity calls are given as the source filed them. Calls come from the whole dose curve; as a rule, active = well fitted inhibition curve with a large enough effect; inconclusive = small, poorly fitted or top-dose-only effect; inactive = flat fitted curve, though single readings scatter.
# Biological target: Galactokinase (Homo sapiens) (UniProt P51570)
# Experiment: Confirmation Assay for Inhibitors of Human Galactokinase (GALK): SAR round 2
# Settings: Recombinant GALK, Kinase-Glo ATP depletion luminescence; series mostly up to 57.5 µM; activity, negative = inhibition: at the top concentration
# From the text: NIH Molecular Libraries Probe Production Centers Network [MLPCN] NIH Chemical Genomics Center [NCGC] MLPCN Grant: R03 MH085689-01 Assay Submitter (PI): Kent Lai (University of Utah School of Medicine, 50 N Mario Capecchi Drive, Salt Lake City, UT 84132) NCGC Assay Overview Inherited deficiency of galactose-1-phosphate uridyltransferase (GALT) can result in a potentially lethal disorder called Classic Galactosemia (OMIM 230400). Several lines of evidence indicate that an elevated level of galactose-1-phosphate (gal-1-p), the product of galactokinase (GALK), is a major, if not sole, pathogenic mechanism in patients with classic galactosemia. Therefore, finding inhibitors of GALK is a potential novel therapy for this inherent metabolic disease and is the long term goal of this project. Active compounds observed in the qHTS GALK assay (AID: 1868) were cherry picked and re-screened for validation. GALK (provided by Kent Lai) was assayed using ATP and D-(+)-Galactose (Sigma-Aldrich cat# G0750) as substrates. Promega Kinase-Glo Plus (cat# V3774) technology was used to detect the residual ATP following kinetic reaction. Briefly, the Kinase-Glo Plus contains Ultra-Glo [1] luciferase and D-luciferin which generates a bioluminescence signal from the remaining ATP. Kinase reactions with and without GALK were used as negative and positive controls together with Protein Tyrosine Phosphatase CD45 inhibitor (EMD Bioscience cat# 540215) which is shown to inhibit GALK activity.
# NCGC Assay Protocol Summary: Three uL/well of ATP-buffer solution (35 uM ATP, 20mM HEPES pH8.0, 5 mM MgCl2, 60 mM NaCl, 1 mM DTT, 0.01% BSA final concentration) was dispensed into 1536-well, assay plates (Greiner, solid white medium-binding plates) with Aurora Discovery BioRAPTR Flying Reagent Dispenser (FRD; Beckton-Dickenson). Compound and control solution (23 nL) was transferred to the assay plate using the Kalypsys 1536-pin tool apparatus. One uL/well GALK-galactose solution (5 nM GALK, 100 uM galactose, 20 mM HEPES pH8.0, 5 mM MgCl2, 60 mM NaCl, 1 mM DTT, 0.01% BSA final concentration) was then added using the FRD yielding a total kinase reaction volume of 4 uL/ well. After 1 hour of room temperature incubation, 4 uL Kinase-Glo Plus reagent was added for a final assay volume of 8 uL/well. Luminescence was detected with the ViewLux plate reader (Perkin Elmer, Waltham, MA) after 2 min incubation using a 1 sec exposure time and 2x binning.
# Chain of Galactokinase (Homo sapiens) (P51570 whole entry, looked up): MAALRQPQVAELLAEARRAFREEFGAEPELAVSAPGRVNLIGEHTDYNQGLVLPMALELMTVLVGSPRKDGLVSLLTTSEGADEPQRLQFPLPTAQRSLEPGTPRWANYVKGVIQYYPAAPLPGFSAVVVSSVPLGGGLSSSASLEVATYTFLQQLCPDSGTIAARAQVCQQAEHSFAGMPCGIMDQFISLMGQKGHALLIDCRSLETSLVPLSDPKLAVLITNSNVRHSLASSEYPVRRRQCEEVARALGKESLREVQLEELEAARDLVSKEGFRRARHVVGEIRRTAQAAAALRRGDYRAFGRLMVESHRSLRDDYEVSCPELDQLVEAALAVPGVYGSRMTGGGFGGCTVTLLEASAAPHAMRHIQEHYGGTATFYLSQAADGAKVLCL
SMILES,"activity, negative = inhibition",Potency
Cc1ccc(N(CC(=O)Nc2ccc(OC(F)(F)F)cc2)S(=O)(=O)c2c(C)noc2C)cc1,-9.27% [at 115 µM],–
CC(C)c1nc(Nc2nc3ccccc3o2)nc2c1CCCC2,-1.14%,–
Cc1ccc(C2N=C(Nc3nc4ccccc4o3)NC3=C2C(=O)CCC3)s1 (configuration not stated),–,61.1 µM (active)
COc1cccc(C2N=C(Nc3nc4ccccc4o3)NC3=C2C(=O)CCC3)c1 (configuration not stated),–,18.8 µM (active)
Cc1nc(Nc2nc3ccccc3o2)nc2c1CCCC2,0.459%,–
O=C1CCCC2=C1C(c1ccccc1Cl)N=C(Nc1nc3ccccc3o1)N2 (configuration not stated),–,2.66 µM (active)
O=C1CCCC2=C1C(c1ccncc1Cl)N=C(Nc1nc3ccccc3o1)N2 (configuration not stated),–,15.3 µM (active)
O=C1CCCC2=C1C(c1cccc(Oc3ccccc3)c1)N=C(Nc1nc3ccccc3o1)N2 (configuration not stated),-10.9% [at 172 µM],–
O=C1CCCC2=C1C(c1ccccc1)N=C(Nc1nc3ccccc3o1)N2 (configuration not stated),–,34.3 µM (active)
O=C1CCCC2=C1C(c1ccccc1C(F)(F)F)N=C(Nc1nc3ccccc3o1)N2 (configuration not stated),–,12.2 µM (active)
O=C1CCCC2=C1[C@@]1(CCC(c3ccccc3)C1)N=C(Nc1nc3ccccc3o1)N2 (some centres not stated),-7.78%,–
CC(C)(C)C(=O)Nc1ccc2c(c1)C(=O)C(=O)c1ccccc1-2,–,2.59 µM (active)

# From PubChem BioAssay AID493188 (National Center for Advancing Translational Sciences (NCATS), 2011)
